# In PubChem BioAssay (EPA / NIEHS):
# Inconclusive results are not listed. Activity calls are given as the source filed them. The calls were made as follows: active = hit-call score of the fitted dose curve at least 0.9, where 1 is the maximum; inconclusive = response in the unintended direction; inactive = score below 0.9.
# Columns and labels:
# [1] = molecular target: human Protein Tyrosine Phosphatase Non-receptor Type 1 (PTPN1), PTPN1 (gene 5770) (UniProt P18031); assay: NVS_ENZ_hPTPN1: NovaScreen (NVS) Enzymatic Assay for human Protein Tyrosine Phosphatase Non-receptor Type 1 (PTPN1) (AID 2283201)
# Procedure, shortened: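 Chemicals were first tested in duplicate at 25 uM, and those passing threshold went on to singleton concentration series topping at 50 uM. Recombinant enzyme, specific substrate, product separated by mobility shift, fluorescence read at 1.33 h; activity loss relative to DMSO.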
# [2] = molecular target: Tyrosine-protein phosphatase non-receptor type 11 (Homo sapiens) (UniProt Q06124); assay: NVS_ENZ_hPTPN11: NovaScreen (NVS) Enzymatic Assay for human Protein Tyrosine Phosphatase Non-receptor Type 11 (PTPN11) (AID 2283202)
# Procedure, shortened: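 Compounds first tested in duplicate at 25 uM; those reaching ~30% inhibition rerun in singleton concentration-response, top 50 uM. Phosphatase activity measured after 0.5 h by fluorescence with mobility-shift separation, relative to DMSO.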
# [3] = molecular target: human Phosphatase and Tensin Homolog (PTEN), PTEN (gene 5728) (UniProt P60484); assay: NVS_ENZ_hPTEN: NovaScreen (NVS) Enzymatic Assay for human Phosphatase and Tensin Homolog (PTEN) (AID 2283203)
# Procedure, shortened: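 Loss of fluorescent product signal after mobility-shift separation reports PTEN activity, recombinant human enzyme, 1 h after compound addition. Single 25 uM duplicate screen, then concentration-response on actives; DMSO baseline.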
# [4] = molecular target: Tyrosine-protein phosphatase non-receptor type 14 (Homo sapiens) (UniProt Q15678); assay: NVS_ENZ_hPTPN14: NovaScreen (NVS) Enzymatic Assay for human Protein Tyrosine Phosphatase Non-receptor Type 14 (PTPN14) (AID 2283206)
# Experimental: (§1) NVS_ENZ_hPTPN14 is a biochemical, single-readout assay that uses extracted gene-proteins in a cell-free assay. Measurements were taken 0.5 hour after chemical dosing in a 384-well plate.NVS_ENZ_hPTPN14 is one of one assay component(s) measured or calculated from the NVS_ENZ_hPTPN14 assay. It is designed to make measurements of enzyme activity, a form of enzyme reporter, as detected with fluorescence intensity signals by Fluorescence and electrophoretic mobility shift technology.Data from the assay component NVS_ENZ_hPTPN14 was analyzed into 1 assay endpoint. This assay endpoint, NVS_ENZ_hPTPN14, was analyzed in the positive analysis fitting direction relative to DMSO as the negative control and baseline of activity. Using a type of enzyme reporter, loss-of-signal activity can be used to understand changes in the enzymatic activity as they relate to the gene PTPN14. Furthermore, this assay endpoint can be referred to as a primary readout, because this assay has produced multiple assay endpoints where this one serves a enzymatic activity function. To generalize the intended target to other relatable targets, this assay endpoint is annotated to the phosphatase intended target family, where the subfamily is non-receptor tyrosine phosphatase.
# (§2) Binding assays used specific radioligands (tritiated, iodinated) with non-radioactive competitive displacement ligands in agonist or antagonist protocols (as indicated) and various reference compounds and inhibitors to titrate specific binding to receptors and transporters. Most enzyme assays (CYPs, kinases, phosphatases, proteases, HDACs) used recombinant protein and specific substrates (fluorescence mostly, some colorimetric and radioactive) and inhibitors, followed by a biochemical separation of substrate and product. All assays for the biochemical HTS were initially run in duplicate at a single concentration (10 uM for CYP450 assays and 25 uM for all others). Assay-chemical combinations meeting a pre-defined threshold (e.g., 30% inhibition and other criteria defined below) were then run in singleton concentration-response format with maximum concentration of 20 uM for CYPs and 50 uM for all others. Each assay was run with positive and negative controls, and concurrent controls on every plate. The follow-up (secondary) screen tested active chemical-pairs in concentration series, as well as a few additional assays not tested in the primary screen, some selected negative inactives, and several cases re-run in the concentration series for confirmatory purposes.
# [5] = molecular target: human Protein Tyrosine Phosphatase Non-receptor Type 2 (PTPN2), PTPN2 (gene 5771) (UniProt P17706); assay: NVS_ENZ_hPTPN2: NovaScreen (NVS) Enzymatic Assay for human Protein Tyrosine Phosphatase Non-receptor Type 2 (PTPN2) (AID 2283207)
# Experimental: as §1, with “NVS_ENZ_hPTPN2” for “NVS_ENZ_hPTPN14”, “1” for “0.5”, “plate.NVS_ENZ_hPTPN2” for “plate.NVS_ENZ_hPTPN14”, “NVS_ENZ_hPTPN2,” for “NVS_ENZ_hPTPN14,”, “PTPN2.” for “PTPN14.”
# as §2, with “Assay-chemical combinations meeting a pre-defined threshold (e.g., 30% inhibition and other criteria defined below) were then run in singleton concentration-response format with maximum concentration of 20 uM for CYPs and 50 uM for all others.” left out
# [6] = molecular target: human Protein Tyrosine Phosphatase Non-receptor Type 9 (PTPN9), PTPN9 (gene 5780) (UniProt P43378); assay: NVS_ENZ_hPTPN9: NovaScreen (NVS) Enzymatic Assay for human Protein Tyrosine Phosphatase Non-receptor Type 9 (PTPN9) (AID 2283209)
# Procedure, shortened: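 Sf9-expressed enzyme in a cell-free assay, fluorescence read 1.33 h after dosing with mobility-shift separation of substrate and product. Tested at 25 uM in duplicate, then up to 50 uM; signal loss versus DMSO.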
# [7] = molecular target: human Protein Tyrosine Phosphatase Receptor Type B (PTPRB), PTPRB (gene 5787) (UniProt P23467); assay: NVS_ENZ_hPTPRB: NovaScreen (NVS) Enzymatic Assay for human Protein Tyrosine Phosphatase Receptor Type B (PTPRB) (AID 2283211)
# Procedure, shortened: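 Recombinant human PTPRB with a fluorescent substrate, product separated by electrophoretic mobility shift; read 1 h after dosing. Primary screen in duplicate at 25 uM; actives then retested in concentration series; loss of signal versus DMSO.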
# [8] = molecular target: Tyrosine-protein phosphatase non-receptor type 12 (Homo sapiens) (UniProt Q05209); assay: NVS_ENZ_hPTPN12: NovaScreen (NVS) Enzymatic Assay for human Protein Tyrosine Phosphatase Non-receptor Type 12 (PTPN12) (AID 2283204)
# Experimental: as §1, with “NVS_ENZ_hPTPN12” for “NVS_ENZ_hPTPN14”, “1.33 hours” for “0.5 hour”, “plate.NVS_ENZ_hPTPN12” for “plate.NVS_ENZ_hPTPN14”, “NVS_ENZ_hPTPN12,” for “NVS_ENZ_hPTPN14,”, “PTPN12.” for “PTPN14.”, “phosphatase. […]” for “phosphatase.”
# [9] = molecular target: Tyrosine-protein phosphatase non-receptor type 13 (Homo sapiens) (UniProt Q12923); assay: NVS_ENZ_hPTPN13: NovaScreen (NVS) Enzymatic Assay for human Protein Tyrosine Phosphatase Non-receptor Type 13 (PTPN13) (AID 2283205)
# Procedure, shortened: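 Screened first at a single 25 uM in duplicate; compounds passing the threshold (e.g. 30% inhibition) were rerun in concentration series, top 50 uM. Recombinant enzyme, fluorescent substrate, mobility-shift separation, 0.5 h read. Data fitted as inhibition relative to DMSO.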
# [10] = molecular target: human Protein Tyrosine Phosphatase Non-receptor Type 4 (PTPN4), PTPN4 (gene 5775) (UniProt P29074); assay: NVS_ENZ_hPTPN4: NovaScreen (NVS) Enzymatic Assay for human Protein Tyrosine Phosphatase Non-receptor Type 4 (PTPN4) (AID 2283208)
# Procedure, shortened: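 Screened in duplicate at 25 uM, with hits then titrated to a top concentration of 50 uM. Recombinant Sf9-derived PTPN4 turnover was read by fluorescence with electrophoretic separation, 1.33 h after compound addition. DMSO served as baseline.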
# human Protein Tyrosine Phosphatase Non-receptor Type 2 (PTPN2), PTPN2 (gene 5771), sequence (P17706 whole entry, looked up): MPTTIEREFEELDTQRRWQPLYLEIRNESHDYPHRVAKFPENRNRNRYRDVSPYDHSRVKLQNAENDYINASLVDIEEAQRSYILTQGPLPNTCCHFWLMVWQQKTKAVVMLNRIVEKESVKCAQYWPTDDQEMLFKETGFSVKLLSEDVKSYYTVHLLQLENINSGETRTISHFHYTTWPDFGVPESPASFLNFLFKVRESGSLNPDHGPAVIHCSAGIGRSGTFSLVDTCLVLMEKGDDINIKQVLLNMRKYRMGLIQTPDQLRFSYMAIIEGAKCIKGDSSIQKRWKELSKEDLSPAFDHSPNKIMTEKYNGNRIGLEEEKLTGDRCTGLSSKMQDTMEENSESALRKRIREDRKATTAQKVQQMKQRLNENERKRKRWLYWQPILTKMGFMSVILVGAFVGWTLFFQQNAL
# human Protein Tyrosine Phosphatase Receptor Type B (PTPRB), PTPRB (gene 5787), sequence (P23467 whole entry, looked up): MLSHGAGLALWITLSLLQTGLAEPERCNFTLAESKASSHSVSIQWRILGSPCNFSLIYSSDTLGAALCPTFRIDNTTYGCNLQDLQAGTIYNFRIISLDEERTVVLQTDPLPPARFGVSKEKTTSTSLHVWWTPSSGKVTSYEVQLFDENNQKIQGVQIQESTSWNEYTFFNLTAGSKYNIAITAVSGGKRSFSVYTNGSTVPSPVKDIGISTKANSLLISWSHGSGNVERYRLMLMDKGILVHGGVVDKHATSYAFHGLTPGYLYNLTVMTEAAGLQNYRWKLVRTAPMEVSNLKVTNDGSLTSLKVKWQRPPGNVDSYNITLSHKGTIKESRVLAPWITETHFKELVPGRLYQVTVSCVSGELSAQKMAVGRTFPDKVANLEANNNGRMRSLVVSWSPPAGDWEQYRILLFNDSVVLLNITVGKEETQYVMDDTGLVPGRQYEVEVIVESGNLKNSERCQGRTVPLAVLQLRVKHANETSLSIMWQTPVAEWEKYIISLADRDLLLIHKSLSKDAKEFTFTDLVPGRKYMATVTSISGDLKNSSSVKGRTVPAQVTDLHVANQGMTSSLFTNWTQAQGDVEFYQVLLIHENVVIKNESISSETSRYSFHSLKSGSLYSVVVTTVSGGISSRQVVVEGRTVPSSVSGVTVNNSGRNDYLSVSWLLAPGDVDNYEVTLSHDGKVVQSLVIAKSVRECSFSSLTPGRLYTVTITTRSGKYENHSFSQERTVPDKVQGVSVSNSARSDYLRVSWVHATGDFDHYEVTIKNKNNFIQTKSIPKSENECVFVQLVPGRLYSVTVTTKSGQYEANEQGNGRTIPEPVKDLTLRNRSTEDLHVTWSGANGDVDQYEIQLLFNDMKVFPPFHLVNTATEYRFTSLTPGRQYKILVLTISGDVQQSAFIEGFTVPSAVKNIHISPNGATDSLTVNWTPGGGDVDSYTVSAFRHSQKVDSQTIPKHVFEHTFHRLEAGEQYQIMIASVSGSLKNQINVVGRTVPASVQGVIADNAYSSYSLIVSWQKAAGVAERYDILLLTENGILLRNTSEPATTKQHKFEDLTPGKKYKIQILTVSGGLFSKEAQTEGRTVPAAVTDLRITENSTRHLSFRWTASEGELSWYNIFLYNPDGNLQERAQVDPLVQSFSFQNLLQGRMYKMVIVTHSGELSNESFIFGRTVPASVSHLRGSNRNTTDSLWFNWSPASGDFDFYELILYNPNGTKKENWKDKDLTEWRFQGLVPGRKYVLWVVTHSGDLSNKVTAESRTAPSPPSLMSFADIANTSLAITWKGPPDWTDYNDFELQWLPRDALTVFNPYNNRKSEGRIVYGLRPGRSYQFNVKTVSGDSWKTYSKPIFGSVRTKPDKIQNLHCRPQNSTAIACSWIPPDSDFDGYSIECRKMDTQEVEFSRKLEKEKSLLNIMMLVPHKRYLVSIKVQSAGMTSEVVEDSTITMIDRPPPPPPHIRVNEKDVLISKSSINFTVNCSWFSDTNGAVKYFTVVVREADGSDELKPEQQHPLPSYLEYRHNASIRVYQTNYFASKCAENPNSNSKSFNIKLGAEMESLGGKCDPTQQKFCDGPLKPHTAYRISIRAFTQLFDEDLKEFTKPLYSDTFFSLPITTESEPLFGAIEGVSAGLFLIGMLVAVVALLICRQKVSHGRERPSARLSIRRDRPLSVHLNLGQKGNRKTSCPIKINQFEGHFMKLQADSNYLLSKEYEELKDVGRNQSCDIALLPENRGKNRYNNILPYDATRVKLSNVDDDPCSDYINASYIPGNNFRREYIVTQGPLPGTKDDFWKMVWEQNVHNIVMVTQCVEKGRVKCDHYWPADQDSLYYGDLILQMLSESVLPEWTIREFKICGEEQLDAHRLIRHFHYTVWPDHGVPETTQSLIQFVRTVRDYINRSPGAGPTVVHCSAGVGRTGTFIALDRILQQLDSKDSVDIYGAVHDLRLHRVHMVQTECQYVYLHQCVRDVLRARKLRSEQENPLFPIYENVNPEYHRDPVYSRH
# human Protein Tyrosine Phosphatase Non-receptor Type 1 (PTPN1), PTPN1 (gene 5770), sequence (P18031 whole entry, looked up): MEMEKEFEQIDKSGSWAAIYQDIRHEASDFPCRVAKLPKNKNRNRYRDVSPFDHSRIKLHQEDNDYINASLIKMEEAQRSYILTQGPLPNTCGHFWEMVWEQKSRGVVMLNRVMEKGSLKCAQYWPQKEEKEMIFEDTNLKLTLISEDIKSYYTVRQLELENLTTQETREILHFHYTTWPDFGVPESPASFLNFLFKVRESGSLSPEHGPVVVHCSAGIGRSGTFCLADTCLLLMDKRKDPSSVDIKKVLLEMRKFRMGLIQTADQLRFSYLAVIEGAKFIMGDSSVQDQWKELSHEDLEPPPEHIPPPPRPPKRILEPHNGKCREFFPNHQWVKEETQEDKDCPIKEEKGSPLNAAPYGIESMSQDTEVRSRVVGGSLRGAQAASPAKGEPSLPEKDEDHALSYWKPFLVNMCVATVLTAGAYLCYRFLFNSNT
# Tyrosine-protein phosphatase non-receptor type 14 (Homo sapiens), sequence (Q15678 whole entry, looked up): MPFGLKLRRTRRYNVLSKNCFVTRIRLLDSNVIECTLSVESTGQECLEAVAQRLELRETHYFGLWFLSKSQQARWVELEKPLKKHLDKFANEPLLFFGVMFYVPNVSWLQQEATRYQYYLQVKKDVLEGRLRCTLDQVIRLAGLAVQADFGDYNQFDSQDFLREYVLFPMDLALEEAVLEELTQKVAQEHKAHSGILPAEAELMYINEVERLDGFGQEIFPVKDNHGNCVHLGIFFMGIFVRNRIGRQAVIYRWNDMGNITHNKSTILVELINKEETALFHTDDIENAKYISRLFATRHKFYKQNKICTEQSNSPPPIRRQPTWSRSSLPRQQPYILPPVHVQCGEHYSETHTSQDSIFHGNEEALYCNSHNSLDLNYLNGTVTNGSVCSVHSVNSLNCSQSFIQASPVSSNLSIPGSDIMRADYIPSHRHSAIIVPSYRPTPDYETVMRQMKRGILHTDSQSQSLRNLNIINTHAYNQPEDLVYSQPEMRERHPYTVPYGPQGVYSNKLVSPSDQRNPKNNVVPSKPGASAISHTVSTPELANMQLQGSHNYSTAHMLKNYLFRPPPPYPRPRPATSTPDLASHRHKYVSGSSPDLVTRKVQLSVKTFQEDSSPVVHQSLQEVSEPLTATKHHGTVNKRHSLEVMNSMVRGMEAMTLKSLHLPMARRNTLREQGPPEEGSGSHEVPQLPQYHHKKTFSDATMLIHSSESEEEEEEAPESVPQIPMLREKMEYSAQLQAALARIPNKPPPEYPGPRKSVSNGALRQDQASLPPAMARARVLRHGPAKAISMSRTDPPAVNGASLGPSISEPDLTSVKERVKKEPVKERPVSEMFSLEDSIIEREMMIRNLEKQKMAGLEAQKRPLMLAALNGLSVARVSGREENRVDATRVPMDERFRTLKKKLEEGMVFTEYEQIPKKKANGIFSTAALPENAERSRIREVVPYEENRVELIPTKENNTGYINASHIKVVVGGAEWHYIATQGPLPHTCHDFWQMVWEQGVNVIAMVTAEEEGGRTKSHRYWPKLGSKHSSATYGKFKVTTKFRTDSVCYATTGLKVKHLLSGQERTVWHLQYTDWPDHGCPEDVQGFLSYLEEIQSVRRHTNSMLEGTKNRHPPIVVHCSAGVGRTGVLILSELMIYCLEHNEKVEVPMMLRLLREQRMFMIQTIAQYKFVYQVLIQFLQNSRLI
# human Phosphatase and Tensin Homolog (PTEN), PTEN (gene 5728), sequence (P60484 whole entry, looked up): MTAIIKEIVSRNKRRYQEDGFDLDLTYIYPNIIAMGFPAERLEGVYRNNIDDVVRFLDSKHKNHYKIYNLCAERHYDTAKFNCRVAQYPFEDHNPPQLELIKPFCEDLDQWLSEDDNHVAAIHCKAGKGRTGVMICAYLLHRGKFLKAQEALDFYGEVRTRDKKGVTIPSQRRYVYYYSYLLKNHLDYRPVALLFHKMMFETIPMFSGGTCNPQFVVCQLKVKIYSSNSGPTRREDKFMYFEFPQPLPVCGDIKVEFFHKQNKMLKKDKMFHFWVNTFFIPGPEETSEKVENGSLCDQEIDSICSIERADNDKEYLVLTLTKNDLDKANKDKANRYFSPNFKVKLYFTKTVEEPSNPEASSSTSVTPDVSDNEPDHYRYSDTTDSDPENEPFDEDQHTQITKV
# human Protein Tyrosine Phosphatase Non-receptor Type 9 (PTPN9), PTPN9 (gene 5780), sequence (P43378 whole entry, looked up): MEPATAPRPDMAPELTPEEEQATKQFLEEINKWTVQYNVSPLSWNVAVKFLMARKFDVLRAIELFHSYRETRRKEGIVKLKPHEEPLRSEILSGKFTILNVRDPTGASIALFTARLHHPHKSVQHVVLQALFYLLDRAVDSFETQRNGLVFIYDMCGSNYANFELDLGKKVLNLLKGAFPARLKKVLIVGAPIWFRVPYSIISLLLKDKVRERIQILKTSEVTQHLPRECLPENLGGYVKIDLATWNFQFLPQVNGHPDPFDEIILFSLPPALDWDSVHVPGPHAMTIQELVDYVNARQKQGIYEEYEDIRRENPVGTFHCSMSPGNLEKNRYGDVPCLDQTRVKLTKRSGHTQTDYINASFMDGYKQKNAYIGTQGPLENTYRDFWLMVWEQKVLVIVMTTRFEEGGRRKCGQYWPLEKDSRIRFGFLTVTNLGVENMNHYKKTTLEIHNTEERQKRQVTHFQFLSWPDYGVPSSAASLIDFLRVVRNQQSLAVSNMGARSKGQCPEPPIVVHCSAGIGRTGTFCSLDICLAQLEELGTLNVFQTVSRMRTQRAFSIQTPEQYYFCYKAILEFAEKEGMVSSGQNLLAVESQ
smiles,measurement,setting,value
CC(C)N1C(=O)N(c2ccccc2)CSC1=NC(C)(C)C,outcome,[1],inactive
CC(C)N1C(=O)c2ccccc2NS1(=O)=O,outcome,[2],inactive
N#Cc1c[nH]cc1-c1cccc2c1OC(F)(F)O2,outcome,[1],inactive
O=C1C2CC=CCC2C(=O)N1SC(Cl)(Cl)Cl (configuration not stated),AC50,[3],23 µM (active)
same,outcome,[4],inactive
same,AC50,[5],46.9 µM (active)
same,outcome,[6],inactive
CCOP(=O)(OCC)Oc1nc(Cl)c(Cl)cc1Cl,outcome,[4],inactive
N#Cc1c(Cl)cccc1Cl,outcome,[7],inactive
N#CN=C1SCCN1Cc1ccc(Cl)nc1,outcome,[3],inactive
same,outcome,[5],inactive
Nc1cnn(-c2ccccc2)c(=O)c1Cl,outcome,[1],inactive
CS(=O)(=O)c1cc(C(F)(F)F)ccc1C(=O)c1cnoc1C1CC1,outcome,[4],inactive
CCN(CC)C(=O)C(C)Oc1cccc2ccccc12 (configuration not stated),outcome,[5],inactive
COP(=S)(OC)SCn1nnc2ccccc2c1=O,outcome,[4],inactive
O=c1n(Cl)c(=O)n(Cl)c(=O)n1Cl,outcome,[7],inactive
CC(C)=CC1C(C(=O)OCc2coc(Cc3ccccc3)c2)C1(C)C (configuration not stated),outcome,[8],inactive
Nc1c(Cl)c(Cl)nc(C(=O)O)c1Cl,outcome,[1],inactive
CCOc1nc(F)cc2nc(S(=O)(=O)Nc3c(Cl)cccc3Cl)nn12,outcome,[1],inactive
same,AC50,[3],29.9 µM (active)
CN=C=S,outcome,[1],inactive
COP(=S)(OC)Oc1ccc([N+](=O)[O-])c(C)c1,outcome,[4],inactive
CN/C(=N\[N+](=O)[O-])NCc1cnc(Cl)s1,outcome,[5],inactive
CCOC(=O)C(C)OC(=O)c1cc(Oc2ccc(C(F)(F)F)cc2Cl)ccc1[N+](=O)[O-] (configuration not stated),outcome,[5],inactive
CCCC(=NOCC)C1=C(O)CC(CC(C)SCC)CC1=O (configuration not stated),outcome,[1],inactive
same,AC50,[3],18.2 µM (active)
same,outcome,[8],inactive
same,outcome,[9],inactive
same,outcome,[5],inactive
same,AC50,[10],17.9 µM (active)
same,AC50,[6],42.2 µM (active)
same,outcome,[7],inactive
